Reference: paper PMC7862700, “An all-to-all approach to the identification of sequence-specific readers for epigenetic DNA modifications on cytosine”

Experiments:
Assay in all cases: DAPPL (digital affinity profiling via proximity ligation, sequencing); 10 mM Tris-HCl pH 7.5, 50 mM NaCl, 1 mM DTT, 4% glycerol, room temperature, 30 min; GST-TFs on glutathione beads, 16-mer random dsDNA library, 0.1% formaldehyde crosslink after washing; high values mean tight binding
Conditions in all cases: protein: recombinant; tags: N-terminal GST; dsDNA, one strand shown
ERF = target: T1, ERF (Homo sapiens, UniProt P50548 1-548)
T1 sequence: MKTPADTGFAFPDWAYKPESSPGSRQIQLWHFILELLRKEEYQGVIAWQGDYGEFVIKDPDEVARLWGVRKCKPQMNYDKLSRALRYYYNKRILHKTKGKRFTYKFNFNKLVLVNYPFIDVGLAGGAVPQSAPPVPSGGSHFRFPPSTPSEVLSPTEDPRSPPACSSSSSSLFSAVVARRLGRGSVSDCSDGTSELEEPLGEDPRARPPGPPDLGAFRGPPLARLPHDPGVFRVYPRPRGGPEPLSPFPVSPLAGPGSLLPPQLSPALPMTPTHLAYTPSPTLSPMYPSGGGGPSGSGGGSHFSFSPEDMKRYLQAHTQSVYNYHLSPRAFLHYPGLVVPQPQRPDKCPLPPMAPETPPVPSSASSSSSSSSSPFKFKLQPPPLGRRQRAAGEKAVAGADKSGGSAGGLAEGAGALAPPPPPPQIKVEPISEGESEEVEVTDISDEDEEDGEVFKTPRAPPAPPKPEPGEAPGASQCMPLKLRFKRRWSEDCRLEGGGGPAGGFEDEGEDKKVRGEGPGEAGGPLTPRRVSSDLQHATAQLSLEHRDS
Method in brief: (§1)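 After expression in yeast as GST fusions, human transcription factors were bound to glutathione beads, DNA-barcoded and mixed with a tag-only sample. The pools were incubated with 200 nmole of a 16-mer random double-stranded DNA library in Tris/NaCl/DTT/glycerol buffer (30 min, room temperature), washed and crosslinked with 0.1% formaldehyde. Proximity ligation with BsaI/T4 ligase ran for 1 h at 37 °C, before PCR amplification and sequencing on an Illumina NextSeq500. Binding signal is a hexamer's read frequency for a factor divided by its frequency for the tag-only sample.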

ETV3L = target: T2, ETV3L (Homo sapiens, UniProt Q6ZN32 1-361)
T2 sequence: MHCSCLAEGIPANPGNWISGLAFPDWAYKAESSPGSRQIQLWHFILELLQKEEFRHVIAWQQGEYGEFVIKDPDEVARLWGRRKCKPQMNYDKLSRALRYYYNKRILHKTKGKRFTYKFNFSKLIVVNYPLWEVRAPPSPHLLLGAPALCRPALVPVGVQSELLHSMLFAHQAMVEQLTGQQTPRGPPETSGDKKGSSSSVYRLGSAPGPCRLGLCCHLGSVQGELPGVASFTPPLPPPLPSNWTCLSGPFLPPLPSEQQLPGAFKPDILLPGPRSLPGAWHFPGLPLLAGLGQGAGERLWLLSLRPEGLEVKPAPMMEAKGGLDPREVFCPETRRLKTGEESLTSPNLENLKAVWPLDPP
Method in brief: as §1

ETS2 = target: T3, ETS2 (Homo sapiens, UniProt P15036 1-469)
T3 sequence: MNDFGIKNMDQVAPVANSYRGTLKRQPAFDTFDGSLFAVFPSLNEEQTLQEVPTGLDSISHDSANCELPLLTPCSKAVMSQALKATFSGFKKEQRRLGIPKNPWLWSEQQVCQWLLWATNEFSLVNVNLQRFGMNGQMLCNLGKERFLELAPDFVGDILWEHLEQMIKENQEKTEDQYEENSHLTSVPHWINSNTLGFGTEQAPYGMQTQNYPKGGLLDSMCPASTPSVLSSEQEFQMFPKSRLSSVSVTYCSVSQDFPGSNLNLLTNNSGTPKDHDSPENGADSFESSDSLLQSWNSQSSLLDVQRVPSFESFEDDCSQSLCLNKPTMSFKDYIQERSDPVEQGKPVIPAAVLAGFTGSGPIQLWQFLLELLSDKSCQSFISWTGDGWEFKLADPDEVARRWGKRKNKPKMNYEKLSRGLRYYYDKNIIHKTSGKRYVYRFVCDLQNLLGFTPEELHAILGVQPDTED
Method in brief: as §1

SPDEF = target: T4, SPDEF (Homo sapiens, UniProt O95238 1-335)
T4 sequence: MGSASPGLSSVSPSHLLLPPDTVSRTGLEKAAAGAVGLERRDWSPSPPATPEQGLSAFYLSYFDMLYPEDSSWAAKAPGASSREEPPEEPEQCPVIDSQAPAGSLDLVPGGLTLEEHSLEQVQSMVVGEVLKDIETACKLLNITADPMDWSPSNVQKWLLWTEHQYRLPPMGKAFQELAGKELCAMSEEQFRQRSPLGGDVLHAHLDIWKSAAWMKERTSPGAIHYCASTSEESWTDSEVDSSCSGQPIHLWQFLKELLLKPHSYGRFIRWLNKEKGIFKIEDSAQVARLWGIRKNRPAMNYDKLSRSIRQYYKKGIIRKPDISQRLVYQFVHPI
Method in brief: as §1

ETV7 = target: T5, ETV7 (Homo sapiens, UniProt Q9Y603 1-341)
T5 sequence: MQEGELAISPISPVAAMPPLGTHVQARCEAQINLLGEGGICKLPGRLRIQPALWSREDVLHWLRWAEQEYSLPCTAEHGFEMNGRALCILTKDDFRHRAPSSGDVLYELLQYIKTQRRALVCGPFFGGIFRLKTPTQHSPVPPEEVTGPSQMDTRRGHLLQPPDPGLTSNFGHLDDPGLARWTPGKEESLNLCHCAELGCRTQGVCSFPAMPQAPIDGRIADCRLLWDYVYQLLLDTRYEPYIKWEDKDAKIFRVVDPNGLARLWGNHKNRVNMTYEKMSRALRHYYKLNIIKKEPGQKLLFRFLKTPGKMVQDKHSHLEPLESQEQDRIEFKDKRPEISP
Method in brief: as §1

ELF5 = target: T6, ELF5 (Homo sapiens, UniProt Q9UKW6-2 1-255)
T6 sequence: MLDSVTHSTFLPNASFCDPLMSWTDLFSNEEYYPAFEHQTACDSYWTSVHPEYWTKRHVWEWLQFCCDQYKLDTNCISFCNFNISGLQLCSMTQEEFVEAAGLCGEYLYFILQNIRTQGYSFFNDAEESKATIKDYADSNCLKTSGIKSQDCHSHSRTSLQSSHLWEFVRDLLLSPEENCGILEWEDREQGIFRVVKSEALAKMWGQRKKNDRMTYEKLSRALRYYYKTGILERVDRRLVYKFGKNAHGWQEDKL
Method in brief: as §1

ETV3 = target: T7, ETV3 (Homo sapiens, UniProt P41162-2 1-143)
T7 sequence: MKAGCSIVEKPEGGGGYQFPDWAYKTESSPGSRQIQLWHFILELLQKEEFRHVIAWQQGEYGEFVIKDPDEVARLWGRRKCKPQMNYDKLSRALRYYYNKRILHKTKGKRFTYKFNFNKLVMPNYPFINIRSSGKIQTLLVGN
Method in brief: as §1

ETV6 = ETV6 (Homo sapiens, UniProt P41212 1-452)
ETV6, sequence (P41212 whole entry): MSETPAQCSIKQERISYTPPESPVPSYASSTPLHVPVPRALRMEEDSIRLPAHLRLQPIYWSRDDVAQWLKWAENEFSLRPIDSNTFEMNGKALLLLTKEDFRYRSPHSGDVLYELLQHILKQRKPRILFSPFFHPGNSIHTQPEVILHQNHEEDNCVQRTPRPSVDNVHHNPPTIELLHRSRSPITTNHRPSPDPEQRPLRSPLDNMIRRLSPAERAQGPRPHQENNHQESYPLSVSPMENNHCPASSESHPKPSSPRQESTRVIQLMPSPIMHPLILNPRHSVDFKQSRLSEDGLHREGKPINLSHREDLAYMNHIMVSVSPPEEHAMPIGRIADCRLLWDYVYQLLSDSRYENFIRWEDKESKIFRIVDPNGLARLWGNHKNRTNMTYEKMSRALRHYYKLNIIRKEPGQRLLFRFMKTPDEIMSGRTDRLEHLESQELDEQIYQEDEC
Method in brief: as §1

Row | Sequence | binding signal (ERF) | binding signal (ETV3L) | binding signal (ETS2) | binding signal (SPDEF) | binding signal (ETV7) | binding signal (ELF5) | binding signal (ETV3) | binding signal (ETV6)
1 | ATGAGC | 1.29 fold enrichment (6-mer frequency, TF over GST control) | 1.14 fold enrichment (6-mer frequency, TF over GST control) | 1.26 fold enrichment (6-mer frequency, TF over GST control) | 1.12 fold enrichment (6-mer frequency, TF over GST control) | 1.15 fold enrichment (6-mer frequency, TF over GST control) | 1.12 fold enrichment (6-mer frequency, TF over GST control) | 1.34 fold enrichment (6-mer frequency, TF over GST control) | 1.24 fold enrichment (6-mer frequency, TF over GST control)
2 | TAGTTT | 1.36 fold enrichment (6-mer frequency, TF over GST control) | 1.31 fold enrichment (6-mer frequency, TF over GST control) | 1.19 fold enrichment (6-mer frequency, TF over GST control) | 1.16 fold enrichment (6-mer frequency, TF over GST control) | 1.19 fold enrichment (6-mer frequency, TF over GST control) | 1.18 fold enrichment (6-mer frequency, TF over GST control) | 1.32 fold enrichment (6-mer frequency, TF over GST control) | 1.23 fold enrichment (6-mer frequency, TF over GST control)
3 | CAAAAC | 1.28 fold enrichment (6-mer frequency, TF over GST control) | 1.27 fold enrichment (6-mer frequency, TF over GST control) | 1.27 fold enrichment (6-mer frequency, TF over GST control) | 1.23 fold enrichment (6-mer frequency, TF over GST control) | 1.23 fold enrichment (6-mer frequency, TF over GST control) | 1.25 fold enrichment (6-mer frequency, TF over GST control) | 1.18 fold enrichment (6-mer frequency, TF over GST control) | 1.33 fold enrichment (6-mer frequency, TF over GST control)
4 | GTAAAT | 1.18 fold enrichment (6-mer frequency, TF over GST control) | 1.23 fold enrichment (6-mer frequency, TF over GST control) | 1.18 fold enrichment (6-mer frequency, TF over GST control) | 1.13 fold enrichment (6-mer frequency, TF over GST control) | 1.2 fold enrichment (6-mer frequency, TF over GST control) | 1.12 fold enrichment (6-mer frequency, TF over GST control) | 1.13 fold enrichment (6-mer frequency, TF over GST control) | 1.18 fold enrichment (6-mer frequency, TF over GST control)
5 | TTCCCA | 1.24 fold enrichment (6-mer frequency, TF over GST control) | 1.25 fold enrichment (6-mer frequency, TF over GST control) | 1.15 fold enrichment (6-mer frequency, TF over GST control) | 1.25 fold enrichment (6-mer frequency, TF over GST control) | 1.27 fold enrichment (6-mer frequency, TF over GST control) | 1.42 fold enrichment (6-mer frequency, TF over GST control) | 1.25 fold enrichment (6-mer frequency, TF over GST control) | 1.33 fold enrichment (6-mer frequency, TF over GST control)
6 | TAATCT | 1.39 fold enrichment (6-mer frequency, TF over GST control) | 1.32 fold enrichment (6-mer frequency, TF over GST control) | 1.43 fold enrichment (6-mer frequency, TF over GST control) | 1.34 fold enrichment (6-mer frequency, TF over GST control) | 1.5 fold enrichment (6-mer frequency, TF over GST control) | 1.46 fold enrichment (6-mer frequency, TF over GST control) | 1.28 fold enrichment (6-mer frequency, TF over GST control) | 1.37 fold enrichment (6-mer frequency, TF over GST control)
7 | GTTATT | 1.12 fold enrichment (6-mer frequency, TF over GST control) | 1.13 fold enrichment (6-mer frequency, TF over GST control) | 1.14 fold enrichment (6-mer frequency, TF over GST control) | 1.04 fold enrichment (6-mer frequency, TF over GST control) | 1.29 fold enrichment (6-mer frequency, TF over GST control) | 1.21 fold enrichment (6-mer frequency, TF over GST control) | 1.2 fold enrichment (6-mer frequency, TF over GST control) | 1.2 fold enrichment (6-mer frequency, TF over GST control)
